Laboratory results published in paper PMC10812921, “Transcriptional Coactivator BOB1 (OBF1, OCA-B) Modulates the Specificity of DNA Recognition by the POU-Domain Factors OCT1 and OCT2 in a Monomeric Configuration”.

Legend:
[1] = target: POU1 (OCT1 POU domain) (human, UniProt P14859 260-458); assay: EMSA-SELEX-seq; no BOB1; 20 mM Tris-HCl pH 7.6, 140 mM NaCl, 10% glycerol, 0.5 mM EDTA, 0.05% Triton X-100, 0.1 mg/mL BSA, 0.1 mg/mL poly(dI-dC), 5 mM DTT, room temperature, 20 min; high values mean tight binding; conditions: protein: recombinant; dsDNA, one strand shown
Procedure, shortened: (§1)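 After expression in E. coli BL21, tagged POU-domain proteins were purified under denaturing conditions and then renatured. Each binding reaction held 30 ng protein and 300 ng of a PCR-amplified double-stranded random 35-nt library in 20 μL Tris–HCl pH 7.6 binding buffer, with or without 28 ng coactivator protein, for 20 min at RT. Bands holding complexes were cut from native 6% PAGE, eluted and PCR-amplified across four rounds, and the output was Illumina-sequenced. The value given for binding preference is the share, in percent, of sequenced 8-mers fitting a motif pattern.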

[2] = target: T1, POU2 (OCT2 POU domain) (human, UniProt P09086 175-386); assay: as above; conditions: protein: recombinant; dsDNA, one strand shown
T1 sequence: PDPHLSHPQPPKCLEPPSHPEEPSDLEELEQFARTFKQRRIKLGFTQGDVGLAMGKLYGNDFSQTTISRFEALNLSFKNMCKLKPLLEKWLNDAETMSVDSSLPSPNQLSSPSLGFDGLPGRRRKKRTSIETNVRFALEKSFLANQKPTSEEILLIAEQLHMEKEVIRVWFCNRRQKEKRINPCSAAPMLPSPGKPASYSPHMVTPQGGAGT
Procedure, shortened: as §1

[3] = target: POU1 (OCT1 POU domain);BOB1 (OBF1, OCA-B) (human;human, UniProt P14859;Q16633 260-458;1-256, |); assay: EMSA-SELEX-seq; with BOB1 (ternary complex band); 20 mM Tris-HCl pH 7.6, 140 mM NaCl, 10% glycerol, 0.5 mM EDTA, 0.05% Triton X-100, 0.1 mg/mL BSA, 0.1 mg/mL poly(dI-dC), 5 mM DTT, room temperature, 20 min; high values mean tight binding; conditions: protein: recombinant;recombinant; copies: 1;1; dsDNA, one strand shown
Procedure, shortened: as §1

[4] = target: T2, POU2 (OCT2 POU domain);BOB1 (OBF1, OCA-B) (human;human, UniProt P09086;Q16633 175-386;1-256, |); assay: as above; conditions: protein: recombinant;recombinant; copies: 1;1; dsDNA, one strand shown
T2 sequence 1: T1 sequence
T2 sequence 2: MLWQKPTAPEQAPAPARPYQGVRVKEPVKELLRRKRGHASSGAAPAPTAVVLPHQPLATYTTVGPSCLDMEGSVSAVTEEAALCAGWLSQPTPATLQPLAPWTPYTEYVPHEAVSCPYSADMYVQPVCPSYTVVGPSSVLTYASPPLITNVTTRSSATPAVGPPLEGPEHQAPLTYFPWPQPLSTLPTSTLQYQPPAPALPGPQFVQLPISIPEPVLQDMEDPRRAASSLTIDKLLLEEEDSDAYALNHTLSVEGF
Procedure, shortened: as §1

Sequence of POU1 (OCT1 POU domain) (P14859 260-458): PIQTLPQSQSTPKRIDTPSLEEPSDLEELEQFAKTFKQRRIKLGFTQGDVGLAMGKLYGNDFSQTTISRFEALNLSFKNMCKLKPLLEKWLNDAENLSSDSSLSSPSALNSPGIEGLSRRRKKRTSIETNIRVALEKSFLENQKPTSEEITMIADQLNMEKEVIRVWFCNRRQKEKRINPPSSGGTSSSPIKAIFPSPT

Sequence	binding signal [1]	binding signal [2]	binding signal [3]	binding signal [4]
AAACTAAG	0.0484 % of ANNNNAAN 8-mers	0.0478 % of ANNNNAAN 8-mers	0.0636 % of ANNNNAAN 8-mers	0.052 % of ANNNNAAN 8-mers
AATACAAT	0.0797 % of ANNNNAAN 8-mers	0.107 % of ANNNNAAN 8-mers	0.0663 % of ANNNNAAN 8-mers	0.0982 % of ANNNNAAN 8-mers
ACGCTAAC	0.0118 % of ANNNNAAN 8-mers	0.0121 % of ANNNNAAN 8-mers	0.0133 % of ANNNNAAN 8-mers	0.0157 % of ANNNNAAN 8-mers
ATGGAAAA	0.233 % of ANNNNAAN 8-mers	0.162 % of ANNNNAAN 8-mers	0.289 % of ANNNNAAN 8-mers	0.147 % of ANNNNAAN 8-mers
AAGGGAAG	0.05 % of ANNNNAAN 8-mers	0.0541 % of ANNNNAAN 8-mers	0.0511 % of ANNNNAAN 8-mers	0.0388 % of ANNNNAAN 8-mers
AACTGAAG	0.0256 % of ANNNNAAN 8-mers	0.0391 % of ANNNNAAN 8-mers	0.0215 % of ANNNNAAN 8-mers	0.0338 % of ANNNNAAN 8-mers
ATATTAAT	0.424 % of ANNNNAAN 8-mers	0.558 % of ANNNNAAN 8-mers	0.142 % of ANNNNAAN 8-mers	0.177 % of ANNNNAAN 8-mers
AAAAGAAA	0.106 % of ANNNNAAN 8-mers	0.084 % of ANNNNAAN 8-mers	0.119 % of ANNNNAAN 8-mers	0.0702 % of ANNNNAAN 8-mers
ACTCTAAC	0.013 % of ANNNNAAN 8-mers	0.015 % of ANNNNAAN 8-mers	0.0187 % of ANNNNAAN 8-mers	0.0182 % of ANNNNAAN 8-mers
ATTACAAT	0.195 % of ANNNNAAN 8-mers	0.26 % of ANNNNAAN 8-mers	0.0847 % of ANNNNAAN 8-mers	0.0966 % of ANNNNAAN 8-mers
AGGTCAAT	0.0557 % of ANNNNAAN 8-mers	0.0662 % of ANNNNAAN 8-mers	0.0437 % of ANNNNAAN 8-mers	0.0636 % of ANNNNAAN 8-mers
ACGAGAAC	0.0179 % of ANNNNAAN 8-mers	0.0178 % of ANNNNAAN 8-mers	0.0156 % of ANNNNAAN 8-mers	0.0165 % of ANNNNAAN 8-mers
ATCTCAAT	0.0561 % of ANNNNAAN 8-mers	0.0846 % of ANNNNAAN 8-mers	0.0558 % of ANNNNAAN 8-mers	0.0768 % of ANNNNAAN 8-mers
AAGTGAAA	0.0721 % of ANNNNAAN 8-mers	0.0587 % of ANNNNAAN 8-mers	0.0788 % of ANNNNAAN 8-mers	0.0627 % of ANNNNAAN 8-mers
AGCTAAAC	0.0187 % of ANNNNAAN 8-mers	0.0236 % of ANNNNAAN 8-mers	0.0265 % of ANNNNAAN 8-mers	0.0256 % of ANNNNAAN 8-mers
ACCTTAAA	0.021 % of ANNNNAAN 8-mers	0.023 % of ANNNNAAN 8-mers	0.0375 % of ANNNNAAN 8-mers	0.0173 % of ANNNNAAN 8-mers
AGTCGAAT	0.061 % of ANNNNAAN 8-mers	0.0604 % of ANNNNAAN 8-mers	0.0468 % of ANNNNAAN 8-mers	0.0611 % of ANNNNAAN 8-mers
ATCATAAG	0.0496 % of ANNNNAAN 8-mers	0.0581 % of ANNNNAAN 8-mers	0.0379 % of ANNNNAAN 8-mers	0.0421 % of ANNNNAAN 8-mers
AGCTGAAA	0.0267 % of ANNNNAAN 8-mers	0.0293 % of ANNNNAAN 8-mers	0.0261 % of ANNNNAAN 8-mers	0.0239 % of ANNNNAAN 8-mers
ATACAAAA	0.144 % of ANNNNAAN 8-mers	0.0857 % of ANNNNAAN 8-mers	0.195 % of ANNNNAAN 8-mers	0.105 % of ANNNNAAN 8-mers
AAGGAAAA	0.113 % of ANNNNAAN 8-mers	0.0955 % of ANNNNAAN 8-mers	0.17 % of ANNNNAAN 8-mers	0.0999 % of ANNNNAAN 8-mers
ATGACAAA	0.0622 % of ANNNNAAN 8-mers	0.0639 % of ANNNNAAN 8-mers	0.0539 % of ANNNNAAN 8-mers	0.0479 % of ANNNNAAN 8-mers
AACCAAAC	0.0248 % of ANNNNAAN 8-mers	0.0236 % of ANNNNAAN 8-mers	0.0437 % of ANNNNAAN 8-mers	0.0239 % of ANNNNAAN 8-mers
AGCTGAAG	0.0187 % of ANNNNAAN 8-mers	0.0265 % of ANNNNAAN 8-mers	0.025 % of ANNNNAAN 8-mers	0.0223 % of ANNNNAAN 8-mers
ACCTTAAC	0.0118 % of ANNNNAAN 8-mers	0.0173 % of ANNNNAAN 8-mers	0.0152 % of ANNNNAAN 8-mers	0.0149 % of ANNNNAAN 8-mers
AACTAAAT	0.0778 % of ANNNNAAN 8-mers	0.0811 % of ANNNNAAN 8-mers	0.0667 % of ANNNNAAN 8-mers	0.0594 % of ANNNNAAN 8-mers
ATGCGAAA	0.0835 % of ANNNNAAN 8-mers	0.0926 % of ANNNNAAN 8-mers	0.0648 % of ANNNNAAN 8-mers	0.0743 % of ANNNNAAN 8-mers
ACGGGAAG	0.0332 % of ANNNNAAN 8-mers	0.0339 % of ANNNNAAN 8-mers	0.0254 % of ANNNNAAN 8-mers	0.0347 % of ANNNNAAN 8-mers
AAACGAAC	0.0328 % of ANNNNAAN 8-mers	0.0293 % of ANNNNAAN 8-mers	0.0437 % of ANNNNAAN 8-mers	0.0355 % of ANNNNAAN 8-mers
